The panel holds about 83,000 compounds, 20% with a hit somewhere; the sample as a whole holds those more often.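 Single-dose data. Exposure time 48 hours. Values below 10 considered active.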 The source made the active and inactive calls.
Key:
Assay in all cases: NCI-60 one-dose screen, 48 h (100 = growth as untreated, 0 = no growth, -100 = all killed)
Settings in all cases: 10 µM unless noted
HCT-15 colon = test system: HCT-15 colon
HT29 colon = test system: HT29 colon
SNB-75 CNS = test system: SNB-75 CNS
SNB-19 CNS = test system: SNB-19 CNS
U251 CNS = test system: U251 CNS
PC-3 prostate = test system: PC-3 prostate
SK-MEL-5 melanoma = test system: SK-MEL-5 melanoma
UACC-62 melanoma = test system: UACC-62 melanoma
LOX IMVI melanoma = test system: LOX IMVI melanoma
SK-MEL-28 melanoma = test system: SK-MEL-28 melanoma

Measured: growth

Cc1nc2c(nnn2-c2ccccc2)c2nc(-c3ccccc3)oc(=O)c12
inactive: HCT-15 colon 101% | HT29 colon 113% | SNB-75 CNS 99.1% | SNB-19 CNS 104% | U251 CNS 110% | PC-3 prostate 105% | SK-MEL-5 melanoma 104% | UACC-62 melanoma 97.2% | LOX IMVI melanoma 98.3% | SK-MEL-28 melanoma 104%

CCS(=O)(=O)OCCO[C@H]1Cc2cc3ccc(=O)oc3cc2OC1(C)C
inactive: HCT-15 colon 109% | HT29 colon 101% | SNB-75 CNS 101% | SNB-19 CNS 105% | U251 CNS 96.7% | PC-3 prostate 101% | SK-MEL-5 melanoma 101% | UACC-62 melanoma 102% | LOX IMVI melanoma 109% | SK-MEL-28 melanoma 116%

Clc1ccc(N/N=C/c2ccccn2)nc1
active: SK-MEL-5 melanoma -66.3% | UACC-62 melanoma -7.02% | LOX IMVI melanoma -6.42%
inactive: HCT-15 colon 20.6% | HT29 colon 27.3% | SNB-75 CNS 21.7% | SNB-19 CNS 28.2% | U251 CNS 18.1% | PC-3 prostate 39.3% | SK-MEL-28 melanoma 20%

CCC(C)C1NC(=O)C(CCCCN)NC(=O)C(CCCCN)NC(=O)C(CC(C)C)NC(=O)C(CCCCN)NC(=O)C(C(C)CC)NC(=O)C(C(C)C)NC(=O)C(C(C)CC)NC(=O)C(CCCCN)NC(=O)C(CCCCN)NC(=O)C(C)NC(=O)C(CCCCN)NC(=O)C(CC(C)C)NC1=O (stereo not given)
active: HT29 colon 5.52% | U251 CNS 6.7% | PC-3 prostate 6.52% | SK-MEL-5 melanoma 2.11%
inactive: HCT-15 colon 35.4% | SNB-75 CNS 36.9% | SNB-19 CNS 20.9% | UACC-62 melanoma 22.1% | LOX IMVI melanoma 50.5% | SK-MEL-28 melanoma 48.2%

NCCCOc1cc2ccccc2cc1C(=O)Nc1ccc(Cl)cc1OC(=O)c1cc2ccccc2cc1OCCCN
active: HCT-15 colon -82.2% | HT29 colon -94.9% | SNB-75 CNS -86.5% | SNB-19 CNS -61.5% | U251 CNS -93.6% | PC-3 prostate -93% | SK-MEL-5 melanoma -96.1% | UACC-62 melanoma -71.1% | LOX IMVI melanoma -86.7% | SK-MEL-28 melanoma -89.3%

CCC(C)(C)c1ccc(OCCCCCCN2CCN(c3ccc(C)c(Cl)c3)CC2)cc1
inactive: HCT-15 colon 64.8% | HT29 colon 82.8% | SNB-75 CNS 92.2% | SNB-19 CNS 103% | U251 CNS 104% | PC-3 prostate 78.1% | SK-MEL-5 melanoma 78.1% | UACC-62 melanoma 79.2% | LOX IMVI melanoma 81.8% | SK-MEL-28 melanoma 96.5%

CC(=O)Nc1ccc(CC#N)cc1Br
inactive: HCT-15 colon 105% | HT29 colon 104% | SNB-75 CNS 91% | SNB-19 CNS 103% | U251 CNS 104% | PC-3 prostate 95.6% | SK-MEL-5 melanoma 97.8% | UACC-62 melanoma 99.6% | LOX IMVI melanoma 106% | SK-MEL-28 melanoma 114%

CC(=O)OCC(=O)[C@@]1(O)[C@H](C)C[C@H]2[C@@H]3C=C(C)C4=Cc5c(cnn5-c5ccc(F)cc5)C[C@]4(C)[C@H]3[C@@H](O)C[C@@]21C
active: HCT-15 colon -11.1% | HT29 colon -43.4% | SNB-75 CNS 6.75% | U251 CNS 9.65% | SK-MEL-5 melanoma -47.3% | UACC-62 melanoma -9.5% | LOX IMVI melanoma 1.77%
inactive: SNB-19 CNS 25.9% | PC-3 prostate 12% | SK-MEL-28 melanoma 34.5%

CCN(CCO)CCNc1ccc(C)c2sc3cc(OC)ccc3c(=O)c12
inactive: HCT-15 colon 41.1% | HT29 colon 33.1% | SNB-75 CNS 70.9% | SNB-19 CNS 67.7% | U251 CNS 54% | PC-3 prostate 71.2% | SK-MEL-5 melanoma 80.6% | UACC-62 melanoma 98.9% | LOX IMVI melanoma 50.7% | SK-MEL-28 melanoma 94.2%

CCCCCCCCc1ccc(CCC(N)(CO)CO)cc1
active: HCT-15 colon -10% | HT29 colon -83.4% | U251 CNS -85.2% | LOX IMVI melanoma -54%
inactive: SNB-75 CNS 57.6% | SNB-19 CNS 52.5% | PC-3 prostate 37.1% | SK-MEL-5 melanoma 90.7% | UACC-62 melanoma 86.2% | SK-MEL-28 melanoma 92.8%

COc1ccc(C(O)(c2ccccc2)C(C(=O)O)c2ccccc2)cc1 (stereo not given)
inactive: HCT-15 colon 107% | HT29 colon 91.3% | SNB-75 CNS 94.6% | SNB-19 CNS 96.9% | U251 CNS 116% | PC-3 prostate 85.8% | SK-MEL-5 melanoma 102% | UACC-62 melanoma 93.6% | LOX IMVI melanoma 96.7% | SK-MEL-28 melanoma 112%

NCCCOc1cc(Cl)ccc1NC(=O)c1cc2ccccc2cc1OCCCN
inactive: SNB-19 CNS 34% | UACC-62 melanoma 26.4%
active: HCT-15 colon 4.32% | HT29 colon -91.3% | SNB-75 CNS -90.9% | U251 CNS -93.2% | PC-3 prostate -76.3% | SK-MEL-5 melanoma -86.4% | LOX IMVI melanoma -81.3% | SK-MEL-28 melanoma -96.5%

COC(=O)C(Cc1cnc[nH]1)N1CC(=O)N2[C@@H](c3ccccc3)SC[C@H]2C1=O (stereo not given in full)
inactive: HCT-15 colon 107% | HT29 colon 104% | SNB-75 CNS 120% | SNB-19 CNS 106% | U251 CNS 95.2% | PC-3 prostate 97.4% | SK-MEL-5 melanoma 131% | UACC-62 melanoma 106% | LOX IMVI melanoma 97.7% | SK-MEL-28 melanoma 117%

CCn1cc(C(=O)O)c(=O)c2cc(F)c(N3CCN(S(=O)(=O)c4ccc(Cl)cc4)CC3)cc21
active: HT29 colon 7.87%
inactive: HCT-15 colon 15.7% | SNB-75 CNS 41.8% | SNB-19 CNS 20.6% | U251 CNS 12% | PC-3 prostate 25.3% | SK-MEL-5 melanoma 26.6% | UACC-62 melanoma 21.5% | LOX IMVI melanoma 19.9% | SK-MEL-28 melanoma 44.6%

Cc1cc2c(-c3nc4ccccc4n3C)c(O)c(O)cc2c(O)c1-c1c(C)cc2c(-c3nc4ccccc4n3C)c(O)c(O)cc2c1O
inactive: HCT-15 colon 78.9% | HT29 colon 25.2% | SNB-75 CNS 69% | SNB-19 CNS 15.4% | U251 CNS 13.5% | PC-3 prostate 27.3% | SK-MEL-5 melanoma 91.3% | UACC-62 melanoma 28.9% | LOX IMVI melanoma 30.4% | SK-MEL-28 melanoma 58.1%

CCOC(=O)C1CCCN1C(=O)C1(NC(C)=O)CCCC1 (stereo not given)
inactive: HCT-15 colon 106% | HT29 colon 124% | SNB-75 CNS 95.7% | SNB-19 CNS 125% | U251 CNS 104% | PC-3 prostate 95.6% | SK-MEL-5 melanoma 109% | UACC-62 melanoma 121% | LOX IMVI melanoma 104% | SK-MEL-28 melanoma 114%

COc1ccc(Cn2cc3c(c2-c2ccc(O)cc2)CCc2cnoc2-3)cc1
inactive: HCT-15 colon 21.3% | HT29 colon 19.9% | SNB-75 CNS 19.1% | SNB-19 CNS 47.1% | U251 CNS 27.6% | PC-3 prostate 27% | SK-MEL-5 melanoma 19.2% | UACC-62 melanoma 44.5% | LOX IMVI melanoma 35.4% | SK-MEL-28 melanoma 54.3%

CCOC(=O)NC1=NCC(C)(C)S1
inactive: HCT-15 colon 104% | HT29 colon 91.3% | SNB-75 CNS 91.2% | SNB-19 CNS 98.1% | U251 CNS 101% | PC-3 prostate 93.6% | SK-MEL-5 melanoma 98.3% | UACC-62 melanoma 93.6% | LOX IMVI melanoma 94.4% | SK-MEL-28 melanoma 99.9%

O=C(Oc1ccccc1)c1ccccc1Cl
inactive: HCT-15 colon 98% | HT29 colon 118% | SNB-75 CNS 89.6% | SNB-19 CNS 104% | U251 CNS 98.5% | PC-3 prostate 95% | SK-MEL-5 melanoma 104% | UACC-62 melanoma 107% | LOX IMVI melanoma 107% | SK-MEL-28 melanoma 107%

CSCc1ncc(-c2ccc(C(F)(F)F)cc2)c(NC2CCCCCC2)n1
active: PC-3 prostate -5.89% [25 µM]
inactive: HCT-15 colon 64.9% [25 µM] | HT29 colon 64.9% [25 µM] | SNB-75 CNS 71.6% [25 µM] | SNB-19 CNS 73.1% [25 µM] | U251 CNS 68.5% [25 µM] | SK-MEL-5 melanoma 78.6% [25 µM] | UACC-62 melanoma 70.2% [25 µM] | LOX IMVI melanoma 82.7% [25 µM] | SK-MEL-28 melanoma 95.6% [25 µM]

CC(O)CCC(C)[N+](=O)[O-] (stereo not given)
inactive: HCT-15 colon 102% | HT29 colon 113% | SNB-75 CNS 83.3% | SNB-19 CNS 99.9% | U251 CNS 99.2% | PC-3 prostate 102% | SK-MEL-5 melanoma 102% | UACC-62 melanoma 95.4% | LOX IMVI melanoma 100% | SK-MEL-28 melanoma 98.3%

CC1=NN(c2cccc(Cl)c2)C(=O)/C1=C\c1cn(-c2nc(N3CCOCC3)nc(N3CCOCC3)n2)c2ccccc12
inactive: HCT-15 colon 107% | HT29 colon 95.4% | SNB-75 CNS 86.4% | SNB-19 CNS 103% | U251 CNS 110% | PC-3 prostate 93% | SK-MEL-5 melanoma 101% | UACC-62 melanoma 103% | LOX IMVI melanoma 95.7% | SK-MEL-28 melanoma 116%

COc1cc(-c2nc(/C=C3/C(=O)Nc4ccccc43)c3ccccn23)cc(OC)c1OC
inactive: HCT-15 colon 73.6% | HT29 colon 62.5% | SNB-75 CNS 106% | SNB-19 CNS 90.7% | U251 CNS 91.6% | PC-3 prostate 57.8% | SK-MEL-5 melanoma 51.6% | UACC-62 melanoma 72.7% | LOX IMVI melanoma 72.3% | SK-MEL-28 melanoma 63%

O=C(Nn1cnc2ccccc21)N1CCCC1
inactive: HCT-15 colon 112% | HT29 colon 109% | SNB-75 CNS 107% | SNB-19 CNS 110% | U251 CNS 99.8% | PC-3 prostate 106% | SK-MEL-5 melanoma 113% | UACC-62 melanoma 105% | LOX IMVI melanoma 98.1% | SK-MEL-28 melanoma 116%

COc1ccc2cnc(N)c(C#Cc3cc(C(=O)Nc4ccc(CN5CCN(C)CC5)c(C(F)(F)F)c4)cnc3C)c2c1
active: SNB-75 CNS -1.84% | SK-MEL-28 melanoma -72.5%
inactive: HCT-15 colon 43.5% | HT29 colon 13.2% | SNB-19 CNS 80.5% | U251 CNS 17.2% | PC-3 prostate 16% | SK-MEL-5 melanoma 34.6% | UACC-62 melanoma 26.3% | LOX IMVI melanoma 12%

CCOC(=O)C1=C(c2ccccc2)NC(=O)NC1CN1C(=O)c2ccccc2C1=O (stereo not given)
inactive: HCT-15 colon 115% | HT29 colon 110% | SNB-75 CNS 98.8% | SNB-19 CNS 107% | U251 CNS 102% | PC-3 prostate 100% | SK-MEL-5 melanoma 104% | UACC-62 melanoma 98.5% | LOX IMVI melanoma 110% | SK-MEL-28 melanoma 105%

CCCC(CCC)Oc1ccc(CCCC2=C(O)c3ccccc3C(=O)C2=O)cc1
active: LOX IMVI melanoma 5.38%
inactive: HCT-15 colon 21.7% | HT29 colon 25.8% | SNB-75 CNS 46.1% | SNB-19 CNS 28.2% | U251 CNS 27.1% | PC-3 prostate 27.7% | SK-MEL-5 melanoma 13.1% | UACC-62 melanoma 30.4% | SK-MEL-28 melanoma 59.2%
